# Gal4-VP16 FLuc – Gal4-VP16 reporter inhibition counter-screen | Drosophila S2 Gal4-VP16 UAS-luciferase, luminescence, 20 h | Potency, µM (series often up to 53.6 µM), inactives show at the highest dose activity, negative = inhibition, actives largely listed as inhibitors | actives 3.5% (n = 310,000) | AID 2546;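 further: Gal4-VP16 expression switched on by copper sulfate through the metallothionein promoter; on the % scale 0 is the no-effect control and ±100 the full control effect; nearly all actives have a fitted effect of over 50% in size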
# HepG2 viability – counter-screen for TGF-b inhibitors: cytotoxicity in HepG2 cells; actives 0.76% (n = 410,000); Potency, µM (titrated, usually from 46.1 µM), without a hit: at the highest dose activity change, negative = cytotoxicity, hits mostly cytotoxic; HepG2 CAGA-GFP viability, ATP luminescence, 18 h
#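 HepG2 CAGA-GFP cells (1000/well, DMEM with 1% FBS) received compound, then TGF-beta at 500 pg/mL final, and were incubated 18 hours at 37 degrees C. Viability was read by CellTiter-Glo luminescence. Media-only wells were set as complete cell-killing and DMSO as no toxicity.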
# TGFb SMAD3 inh – blocks TGF-b signaling; HepG2 CAGA-GFP TGF-b/SMAD3 reporter, GFP fluorescence, 18 h; TGF-beta stimulated, 500 pg/mL final; Potency, µM (series often up to 46.1 µM), without a hit: at the highest dose activity, negative = inhibition, actives largely listed as inhibitors; actives 1.2% (n = 410,000); AID 588855; further: on the % scale 0 is the no-effect control and ±100 the full control effect; nearly all actives have a fitted effect of over 65% in size
#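 HEPG2 CAGA-GFP cells (1000/well, DMEM with 1% FBS) were pre-incubated 2 h at 37 degrees C, given compound by pin tool, then stimulated with TGF-beta at 500 pg/mL final for 18 h before per-cell GFP fluorescence imaging.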
# RORgamma inh – blocks mouse ROR gamma transcriptional activity | P51450 | Drosophila S2 Gal4-RORgamma UAS-luciferase reporter, 20 h | Potency, µM (top dose mostly 53.6 µM), for inactives: top-dose activity change, negative = inhibition, usual class: inhibitors | actives 5.4% (n = 310,000) | AID 2551; further: on the % scale 0 is the no-effect control and ±100 the full control effect; nearly all actives have a fitted effect of over 60% in size
# Target sequence (P51450 whole entry, looked up, the tested form may be a part): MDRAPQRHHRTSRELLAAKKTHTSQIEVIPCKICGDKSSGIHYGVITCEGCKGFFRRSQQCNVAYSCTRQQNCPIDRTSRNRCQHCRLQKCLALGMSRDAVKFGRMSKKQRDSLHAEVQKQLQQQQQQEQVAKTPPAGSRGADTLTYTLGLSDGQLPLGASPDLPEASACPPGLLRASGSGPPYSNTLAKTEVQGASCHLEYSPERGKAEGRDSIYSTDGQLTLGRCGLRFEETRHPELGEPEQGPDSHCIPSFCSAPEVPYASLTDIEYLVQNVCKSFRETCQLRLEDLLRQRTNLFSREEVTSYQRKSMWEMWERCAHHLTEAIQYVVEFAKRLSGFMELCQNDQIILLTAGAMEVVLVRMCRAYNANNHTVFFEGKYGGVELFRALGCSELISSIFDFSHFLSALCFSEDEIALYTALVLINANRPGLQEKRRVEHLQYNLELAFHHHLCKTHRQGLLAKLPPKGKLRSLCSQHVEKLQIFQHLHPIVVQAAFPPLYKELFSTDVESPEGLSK
#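 Luminescence from a UAS-regulated Photinus luciferase reporter in stably transfected Drosophila Schneider cells is measured; decreased signal marks ROR gamma inhibition. Fusion expression is induced by 700 uM copper sulfate for 20 hr.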
# ATXN2 expr inh – inhibitors of ATXN2 expression | Potency, µM (series often up to 57 µM), inactives show at the highest dose activity change, negative = inhibition, actives largely listed as inhibitors | AID 1745845 | HEK-293 ATXN2-luciferase reporter, luminescence, 24 h | actives 0.72% (n = 360,000); further: on the % scale 0 is the no-effect control and ±100 the full control effect; nearly all actives have a fitted effect of over 55% in size
#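 ATXN2-luciferase reporter cells (luciferase flanked by upstream and downstream ATXN2 gene portions) were treated 24 h at 37 °C with compounds at up to 57 uM. SteadyGlo luminescence gave expression; GF-AFC fluorescence gave viability.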
# ATXN viability – reduces viability in counter-screen for ATXN expression inhibitors. S2 cells (HEK-293 line with an ATXN2-luciferase reporter) viability, CellTiter-Fluor protease fluorescence, 24 h. Potency, µM (titrated, usually from 56.7 µM), actives largely listed as cytotoxic. actives 0.49% (n = 400,000); further: nearly all actives have a fitted effect of over 40% in size
# The depositor's hits bear a star; i = inactive; ? = inconclusive; nt = not tested or not shown; [ ] = remark or other dose. The list is not random: actives were taken first. Their share in the collection is about 6.1%. The call rests on the fitted dose curve; in most records, active means well fitted curve in the direction sought with a large enough effect; inconclusive means small, poorly fitted or top-dose-only effect, or another doubt; inactive means no such curve, though single readings can be large; an effect the other way counts as inactive or inconclusive. Potency means the concentration at half of the fitted maximal effect.
SMILES,Gal4-VP16 FLuc,HepG2 viability,TGFb SMAD3 inh,RORgamma inh,ATXN2 expr inh,ATXN viability
CCN1CCCC1CNC(=O)c1cnn(-c2ncc3c(n2)-c2ccc(OC)cc2CC3)c1C1CC1 (stereo not given),nt,nt,nt,nt,nt,i
CCOc1ccc(CSCCNC(=S)Nc2ccccc2)cc1,4.5µM*,-6%,-26%,6.3µM*,-16%,i
CN1CCc2nc(NC(=O)c3cccc(S(=O)(=O)N4CCc5ccccc54)c3)sc2C1,-18%,-17%,0%,?,-1%,i
Cc1ccc(Nc2nc(NCc3ccccc3)nc3ccsc23)c(C)c1,nt,-9%,?,nt,?,?
Cc1cc(SCC(=O)c2ccc(O)c(O)c2)n2nc(C)c(-c3ccccc3)c2n1,-27%,-28%,18µM*,-23%,?,?
O=C(CSc1ccccc1)Nc1ccc(S(=O)(=O)Nc2ncccn2)cc1,5%,-22%,5%,13µM*,7%,i
COc1ccc(C(=O)c2c(C(F)(F)F)oc3c2C(=O)c2ccccc2C3=O)cc1,-5%,1.1µM*,?,17%,32µM*,22µM*
O=C(Nc1cccnc1)c1ccc(Cl)c(S(=O)(=O)N2CCc3ccccc32)c1,-17%,3.5µM*,-31%,6%,-18%,i
O=C(/C=C/c1ccncc1)c1ccc2c(c1)OCCO2,5µM*,-88%,?,4µM*,-8%,?
Nc1c(C(=O)Nc2nc3ccccc3s2)sc2nc(-c3cccs3)ccc12,-19%,6.3µM*,208%,18%,?,i
COc1ccc(OC)c(CN2CCCC(c3nc(C)ncc3-c3ccc(F)cc3)C2)c1 (stereo not given),nt,nt,nt,nt,nt,i
CCCC(=O)Nc1ccc(-c2nc3cc(C)ccc3o2)cc1,2.8µM*,-35%,1%,4µM*,46%,?
COCCCNC(=S)NCCNc1nc2cc(C)cc(C)c2cc1C#N,?,11%,14%,8.9µM*,-14%,i
Cc1ccc2c(c1)C(c1ccc(F)cc1)N(C(=O)c1ccc(S(=O)(=O)N3CCCCC3)cc1)CC(=O)N2 (stereo not given),nt,2%,1%,nt,-6%,i
NS(=O)(=O)c1ccc(NC(=S)NCc2cccs2)cc1,6%,3%,-4%,3%,3%,i
O=C(c1cccs1)N1CCCc2cc(NS(=O)(=O)c3cc(F)ccc3F)ccc21,nt,-19%,-25%,nt,-6%,i
CCc1noc(C)c1C(=O)OC(C)C(=O)c1c(C)[nH]c2ccccc12 (stereo not given),nt,-28%,1%,nt,nt,i
CCc1ccc(-c2cc(C(=O)Nn3cnnc3)c3ccccc3n2)cc1,0.63µM*,8.9µM*,?,0.89µM*,?,i
Cc1ccc(-c2nc(C3CCN(S(=O)(=O)c4ccc(C(F)(F)F)cc4)CC3)no2)cc1,-11%,4%,-6%,22%,-7%,i
CCCNC(=O)OC[C@H]1O[C@@H](CCO/N=C2/C[C@@H](O)[C@@H](O)[C@@H]3[C@@H]4C(=O)N(CC)C(=O)[C@H]4CC[C@@H]23)C=C[C@@H]1Oc1ccc(OC)cc1,-4%[10 µM],nt,nt,-1%[10 µM],nt,nt
COc1ccc2c(c1)-c1nc(-n3ncc(C(=O)NCC4CCCN(C)C4)c3C3CC3)ncc1CC2 (stereo not given),nt,nt,nt,nt,nt,i
CCOC(=O)c1cnc2c(-c3ccccc3)c(C)nn2c1N,12%,-1%,-1%,-9%,13%,i
CC(OC(=O)c1ccc(S(=O)(=O)N2CCCCC2)cc1)C(=O)NC1CCCCC1C (stereo not given),5%,0%,-32%,12%,-8%,i
CCOC(=O)OCC1OC(c2ccc(C(C)=O)cc2)C=CC1OC(=O)OCC (stereo not given),-18%[10 µM],nt,nt,2%[10 µM],nt,nt
C/C(=N\O)c1ccc(Cl)c(Cl)c1,-13%,0%,3%,1%,43%,i
SMILES,Gal4-VP16 FLuc,HepG2 viability,TGFb SMAD3 inh,RORgamma inh,ATXN2 expr inh,ATXN viability
Cn1nnnc1SCCNCc1ccc(OCc2ccc(Cl)cc2)cc1,nt,6.3µM*,?,nt,-29%,?
Cc1ccc(-c2cc3ncc(C(=O)c4cc([N+](=O)[O-])ccc4O)cn3n2)cc1,nt,-8%,?,nt,-20%,i
COc1ccc2ccccc2c1C1CC(=O)N2CN(Cc3ccco3)CSC2=C1C#N (stereo not given),?,-12%,-14%,10µM*,-11%,?
CCCCN(CC)S(=O)(=O)c1ccc(C(=O)Nc2nnc(-c3cccs3)o2)cc1,0.13µM*,17%,-18%,0.028µM*,?,?
CCOC(=O)C1=C(CN2CCN(c3ccccc3F)CC2)NC(=O)NC1c1ccc(Cl)cc1 (stereo not given),nt,-7%,-9%,nt,8%,i
Cc1ccc(CNC(=O)c2cnc(N(C)C)nc2)cc1,nt,-9%,-5%,nt,-2%,i
Cc1cccc(OCC(=O)Nc2ccc(NC(=O)c3ccco3)cc2)c1,1%,-32%,-13%,12%,10%,i
Cc1[nH]nc(-c2cccnc2)c1N=NN(C)C,nt,14µM*,?,nt,0%,nt
CC(=O)Oc1c(-c2ccco2)oc2ccccc2c1=O,?,-24%,32%,13µM*,-5%,nt
NC(=S)NNc1ccc(Cl)c(Cl)c1,10µM*,-12%,2%,6.3µM*,nt,i
CN1[C@@H]2CC[C@@H]1CC(OC(=O)[C@H](CO)c1ccccc1)C2 (stereo not given in full),12%,nt,nt,7%,nt,nt
Cc1ccc(NC(=O)N2CCN(Cc3nc4ccc(C)cc4o3)CC2)c(Cl)c1,nt,-26%,-25%,nt,-6%,i
CCn1c(-c2ccc(N(C)C)cc2)nc2ccccc21,?,-33%,?,6.3µM*,11%,i
C=CCN1CCc2c(cc(O)c(O)c2Cl)C(c2cccc(C)c2)C1 (stereo not given),0%,nt,nt,-36%,nt,nt
CCOc1ccc(NC(=S)Nc2ccc(Br)cc2Cl)cc1,?,-5%,-6%,14µM*,-23%,?
NC(Cc1ccccc1)c1csc(Nc2nccc(C(F)(F)F)n2)n1 (stereo not given),nt,16µM*,16µM*,nt,?,i
CNC(=O)[C@@H]1C[C@H](NC2CCCCCCC2)CN1Cc1cccc(OC)c1OC,nt,nt,nt,nt,nt,i
O=C(Nc1ccc(Cl)cc1Cl)c1cc(S(=O)(=O)N2CCN(c3ccccc3F)CC2)ccc1F,nt,1%,-14%,nt,nt,nt
COc1ccccc1CNc1cc(-c2ccccc2C(F)(F)F)ncn1,7%,nt,nt,12%,nt,nt
CC(C)c1cccc(-c2csc(C(C)(O)c3cccc(F)c3)n2)c1 (stereo not given),nt,16µM*,?,nt,-8%,?
COc1ccc(NC(=O)Cn2ncc3c([nH]c4ccccc43)c2=O)cc1Cl,nt,10%,11%,nt,1%,i

# Compound activity: PubChem BioAssay, National Center for Advancing Translational Sciences (NCATS)
